Experimental data reported in PubChem BioAssay AID1259313 (Sanford-Burnham Center for Chemical Genomics, 2017).
“And” between values parts separate entries of the source, which are not always exact repeats. Equal entries are not always repeated. Out of some 340,000 compounds screened, about 8,500 (2.5%) were called active.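 Rule for the calls: active = melting temperature shift of at least 10% of the positive control shift, at one fixed dose; inactive = the rest.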 This excerpt belongs to a sample that is enriched for actives.

tested on: Glutamate receptor ionotropic, NMDA 3A (GRIN3A) ligand-binding domain; assay: binders of NR3A ligand-binding domain, primary screen, biophysical, differential scanning fluorimetry, uHTS (AID 1259313); details: NR3A LBD differential scanning fluorimetry, at 25 µM, stronger effect = higher value, 0% = protein alone, 100% = glycine-bound protein

Tm shift relative to glycine control, inactive:
Cc1ccc(NC(=O)Cn2nnc(C(=O)NCc3ccco3)c2N)c(C)c1 1.53%
Cc1ccc(-n2nc(C)c(/C=N/NC(=O)c3cccs3)c2Cl)cc1 -1.88%
Cc1cc(C(=O)N/N=C/c2cc([N+](=O)[O-])cc(C)c2O)n[nH]1 -7.09%
O=C(CCC(=O)N1CCN(S(=O)(=O)c2ccc(Cl)cc2)CC1)NCc1cccc(C(F)(F)F)c1 -1.09%
Cc1cc(C)c(NC(=O)CSc2nc3ccncc3[nH]2)c(C)c1 -0.53%
CCC(C(=O)NCCC(C)C)N(Cc1ccccc1Cl)C(=O)c1snc(C(N)=O)c1N (configuration not stated) -0.19%
O=C(Nc1ccc2c(c1)OCO2)c1sc2cc(Cl)ccc2c1Cl 2.38%
C#C[C@]1(O)CC[C@H]2[C@@H]3CCC4=CC(=O)CC[C@@H]4[C@H]3CC[C@@]21CC 1.26% and -0.79%
Cc1ccc(NC(=S)Nc2ccc(F)cc2)cc1 -4.68%
COc1ccccc1N(CC(=O)N1CCCCC1)S(=O)(=O)c1ccccc1 0.84%
O=C(NC(=S)Nc1cccc(-c2ccc(CO)o2)c1)c1cccs1 -18.4%
CCOC(=O)c1oc2c(CN3CCN(C)CC3)c(O)ccc2c(=O)c1-c1ccc(Br)cc1 -3.94%
CC(C)(C)n1nc2c(c1NC(=O)c1ccc(S(=O)(=O)N3CCCC3)cc1)CS(=O)C2 (configuration not stated) 0.18%
CC(=O)Nc1ccc(S(=O)(=O)NC(C)C(=O)OCC(=O)NC2CCCC2)cc1 (configuration not stated) 0.79%
CCOC(=O)N1CCN(C(=O)c2ccccc2SCC(=O)NCC2CCCCC2)CC1 0.96%
COc1c(C)c2c(c(O)c1C/C=C(\C)CCC(=O)O)C(=O)OC2 0.8%
CN(C)Cc1c(O)ccc2occ(C(O)c3ccccc3)c12 (configuration not stated) -0.8%
Cc1ccc(C(=O)NNC(=O)c2ccncc2)cc1S(=O)(=O)N1CCCCC1 -0.93%
NC(=O)C1CC(=O)N(c2ccc(OCC(=O)NCc3ccccc3)cc2)C1 (configuration not stated) -0.09%
O=S(=O)(Nc1ccccc1Cl)c1cccc2nsnc12 -0.29%
O=C(CN1CCc2ccccc21)NC(c1ccccc1)c1ccccc1 -10.2%
Cc1cccc(C(=O)Nc2ccc(C(=O)N/N=C/c3cccc(C)n3)cc2)c1 -13.7%
COc1ccc(Cl)cc1NS(=O)(=O)c1cccc(C(=O)NC2CCC(O)CC2)c1 (configuration not stated) 0.97%
Cc1ccn2cc(-c3nonc3C)cc2c1 -33.8%
NNC(=O)CNC(c1ccccc1)c1cc(Cl)ccc1NC(=O)c1ccccc1 (configuration not stated) 2.13%
COc1cc(C(=O)Nn2c(CC(C)C)nc3ccccc3c2=O)cc(OC)c1OC -0.54%
CCOc1ccc(NC(=O)c2ccc(NC(=O)COC(=O)c3ccc(NC(=O)CC#N)cc3)cc2)cc1 9.12%
CCC(=O)N1CCN=C1SCc1ccc(F)cc1 1.29%
COc1ccccc1-n1cnc2cc(NS(=O)(=O)c3ccccc3)ccc21 0.96%
Cc1nn(C)cc1/C=C1\CCC/C(=C\c2cn(C)nc2C)C1=O -1.19%
COc1cc(NC(=O)CCNC(=O)Cn2ccc3ccccc3c2=O)cc(OC)c1OC 1.09%
CCOc1ccc(/C(O)=C2\C(=O)C(=O)N(c3ccc(OC)cc3)C2c2ccccc2[N+](=O)[O-])cc1 (configuration not stated) -0.41%
COc1ccc(OC)c(S(=O)(=O)N2CCCC(C(=O)NCCc3ccccc3)C2)c1 (configuration not stated) 0.67%
CC(C)=CCN1CCN(Cc2ccc(Oc3ncccn3)cc2)CC1CCO (configuration not stated) 0.09%
CN(C)c1ccc(C2Nc3ccccc3C(=O)N2NS(=O)(=O)c2ccccc2)cc1 (configuration not stated) 0.59%
O=C(CSc1ccccc1)Nc1nnc(/C=C/c2ccccc2)s1 -4.65%
Cc1cccc(/C=N/NC(=O)CNc2cccc3ccccc23)n1 4.98%
O=[N+]([O-])c1ccc2[nH]c3c(c2c1)CCCC3O (configuration not stated) 5.4%
CSc1ccccc1-c1nnc(-c2ccc(Cl)cc2)o1 0.54%
CN(CC(=O)Nc1ccc(OC(F)F)cc1)S(=O)(=O)/C=C/c1ccccc1 -9.87%
Cc1nc(COc2cc3oc(=O)cc(C)c3cc2Cl)cs1 -0.26%
Cc1cccc(N(C(=O)c2csnn2)C(C(=O)NCc2ccccc2)c2ccncc2)c1 (configuration not stated) -0.09%
CCS(=O)(=O)c1ccc(O)c(NC(=O)COc2ccc(Cl)cc2)c1 1.4%
CNC(=S)N/N=C/c1cn(Cc2ccc(C)cc2)c2ccccc12 -1.66%
COCC(C)NC(=O)CSc1nc2nn(-c3ccccc3)c(=O)c-2c2n1CCCCC2 (configuration not stated) -0.39%
Cc1ccc2[nH]cc(CCNC(=O)C3CCCCC3)c2c1 1.08%
CC(Sc1sc(=S)sc1SC(C)C(=O)O)C(=O)O (configuration not stated) 3.28%
O=C1N=C(N2CCc3ccccc3C2)S/C1=C\c1ccc(O)cc1 -10.4%
COc1ccc(C(c2nnnn2Cc2cccs2)N2CCN(c3ccccc3)CC2)cc1OC (configuration not stated) 0%
CN(c1ccccc1)S(=O)(=O)c1ccc(C(=O)NCCc2ccccc2)cc1 -0.95%
COc1ccc(CCN2CC(C(=O)OCC(=O)NCc3ccccc3Cl)CC2=O)cc1OC (configuration not stated) -0.25%
CCCOn1c(-n2nc(C)cc2C)nc2ccccc2c1=O 1.18%
CC(C)Cn1cnc2c(SCc3ccc(Cl)cc3)nc(N)nc21 -6.54%
O=C(Nc1ccccc1)Oc1cccc2cccnc12 -3.82%
COc1cc(CO)c(C2(CO)CCCC2)cc1OC -9.65%
C=CCNC(=S)N1CCc2[nH]c3ccccc3c2C1 -15.2%
CC12CCC(C(=O)N3CCN(c4ncccn4)CC3)(c3nc4ccccc4nc31)C2(C)C (configuration not stated) -1.28%
Cc1cc(C)c(C(=O)CSc2nc(C)cc(=O)[nH]2)c(C)c1 -3.2%
CCOC(=O)c1ccc(-c2ccc(C(=O)Nc3cccnc3)o2)cc1 -18.8%
Cc1cc(/C=C2/NC(=O)NC2=O)c(C)n1-c1cccnc1 -4.95%
O=C(NN1C(=O)C2C3C=CC(O3)C2C1=O)c1ccncc1 (configuration not stated) 2.17%
CC(=O)Nc1ccc(NC(=O)c2ccc3c(c2)C(=O)N(c2ccccc2C)C3=O)cc1 -0.29%
Nc1ccc(S(=O)(=O)Nc2nccc(/C=C/c3ccc(Br)s3)n2)cc1 3.72%
O=C(Nc1ccc(CSc2ccccc2)cc1)c1ccc(CN2CCOCC2)cc1 -2.35%
C#CCOCCOCCOCCNc1nc(N2CCN(C(=O)Cn3cc(CCCCN)nn3)CC2)nc(N2CCN(C(=O)[C@H](CCCCN)n3cc(CCC(=O)O)nn3)CC2)n1 1.78%
Cc1ccc(NC(=O)CSc2nc(CSc3ccc(C)cc3)cc(=O)[nH]2)cc1 -30.2%
COc1ccc(S(=O)(=O)N2CCCCCC2)cc1NC(=O)Cc1ccc(OC)c(OC)c1 0.44%
COc1cc(OC)c(S(=O)(=O)Nc2ccccc2C(=O)O)cc1S(=O)(=O)Nc1ccccc1C(=O)O 5.12%
COc1cc(NC(=O)COc2ccccc2Cl)ccc1NC(=O)C(C)C -1.36%
CCn1c(=S)sc2c(=O)n(CC(=O)Nc3ccc(OC)cc3)c(C)nc21 -1.05%
O=C(NCCCn1ccnc1)c1cc(-c2ccccc2)on1 1.42%

Tm shift relative to glycine control, active:
O=C(Nc1ccccc1)Nc1nc2ccccc2s1 26.3%
Cc1[nH]n(C(N)=S)c(=O)c1N=Nc1ccc(Cl)cc1Cl 15%
CCOc1cc(/C=C(\C#N)c2nc(-c3cccs3)c(NC(C)=O)s2)ccc1O 10.9%
Cc1ccc(-c2cn(S(=O)(=O)c3cccc([N+](=O)[O-])c3)nc2N)cc1 23.9%
CC(C)CCNC(=O)C(C)N(C(=O)Cn1nnc(-c2ccc(F)cc2)n1)C1CCCC1 (configuration not stated) 22.9%
Clc1ccc(Nc2nc(-c3cccs3)cs2)nc1 23%
O=C(Nc1cc(S(=O)(=O)Nc2ccc(Cl)cc2)ccc1O)c1ccc(F)cc1F 37.7%
CCCN1C(=O)C(NS(=O)(=O)c2ccc(N)cc2)(C(F)(F)F)C(C(=O)OC)=C1C (configuration not stated) 13.6%
COc1cc(NC(=O)c2[nH]cnc2C(N)=O)cc(C(=O)Nc2cccc(C(F)(F)F)c2)c1 14.8%
O=C(CNS(=O)(=O)c1ccc2ccccc2c1)Nc1ccc(F)c(F)c1F 35%
CCCC(=O)Nc1cccc(NC(=S)NC(=O)C(C)Oc2ccc(Cl)cc2Cl)c1 (configuration not stated) 16%
CC(=O)Nc1ccc(S(=O)(=O)NC(C)C(=O)OCCOc2ccc(F)cc2)cc1 (configuration not stated) 22.1%
CC(=O)NCC(O)c1ccc([N+](=O)[O-])cc1 (configuration not stated) 12.1%
Cc1cc([N+](=O)[O-])ccc1NC1CCCC1 12.8%
CC(=O)c1c(Nc2ccccc2)sc(C(=O)c2ccccc2)c1C 13.4%
Cc1ccc(Nc2nc(-c3ccc(O)cc3O)cs2)nc1 27.4%
